# Assay results reported in paper PMC7862700, “An all-to-all approach to the identification of sequence-specific readers for epigenetic DNA modifications on cytosine”.
# Key:
# Assay in all cases: DAPPL (digital affinity profiling via proximity ligation, sequencing); 10 mM Tris-HCl pH 7.5, 50 mM NaCl, 1 mM DTT, 4% glycerol, room temperature, 30 min; GST-TFs on glutathione beads, 16-mer random dsDNA library, 0.1% formaldehyde crosslink after washing; high values mean tight binding
# [1] = target: T1, FLI1 (Homo sapiens, UniProt Q01543 1-452); details: protein: recombinant; tags: N-terminal GST; dsDNA, one strand shown
# T1 sequence: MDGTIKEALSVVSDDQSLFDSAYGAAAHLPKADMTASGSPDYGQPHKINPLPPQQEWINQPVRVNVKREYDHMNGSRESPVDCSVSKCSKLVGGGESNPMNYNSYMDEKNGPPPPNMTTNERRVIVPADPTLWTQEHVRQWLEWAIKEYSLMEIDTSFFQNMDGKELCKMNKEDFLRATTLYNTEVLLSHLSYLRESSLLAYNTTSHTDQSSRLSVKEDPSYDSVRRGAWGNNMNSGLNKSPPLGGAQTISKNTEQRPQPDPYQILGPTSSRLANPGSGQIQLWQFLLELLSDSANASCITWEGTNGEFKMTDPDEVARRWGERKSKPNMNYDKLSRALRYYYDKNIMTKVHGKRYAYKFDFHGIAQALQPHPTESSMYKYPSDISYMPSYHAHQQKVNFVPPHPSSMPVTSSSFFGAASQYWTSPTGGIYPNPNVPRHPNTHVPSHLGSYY
# Summary of the method: (§1)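 Human transcription factors carrying a GST fusion were produced in yeast, bound to glutathione beads, tagged with DNA barcodes and pooled together with a tag-only sample. Each pool was held with 200 nmole of a random double-stranded 16-mer DNA library in Tris/NaCl/DTT/glycerol buffer for 30 min at room temperature, then washed, crosslinked in 0.1% formaldehyde, proximity-ligated with BsaI/T4 ligase (1 h, 37 °C), PCR-amplified and sequenced on an Illumina NextSeq500. Binding signal is the read frequency of each hexamer for a given factor divided by its frequency in the tag-only sample.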
# [2] = target: T2, ELK1 (Homo sapiens, UniProt P19419 1-428); details: protein: recombinant; tags: N-terminal GST; dsDNA, one strand shown
# T2 sequence: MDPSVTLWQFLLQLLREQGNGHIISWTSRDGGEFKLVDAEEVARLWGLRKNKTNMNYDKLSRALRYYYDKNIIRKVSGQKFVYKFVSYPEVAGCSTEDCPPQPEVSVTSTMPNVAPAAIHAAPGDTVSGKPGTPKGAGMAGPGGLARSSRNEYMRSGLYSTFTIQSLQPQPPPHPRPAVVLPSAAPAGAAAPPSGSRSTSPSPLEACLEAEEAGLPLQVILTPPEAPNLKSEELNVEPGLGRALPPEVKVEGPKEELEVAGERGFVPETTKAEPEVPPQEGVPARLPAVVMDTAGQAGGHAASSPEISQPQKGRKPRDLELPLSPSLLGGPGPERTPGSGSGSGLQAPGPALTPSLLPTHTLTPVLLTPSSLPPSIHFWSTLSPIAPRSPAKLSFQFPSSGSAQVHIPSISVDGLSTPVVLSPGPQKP
# Summary of the method: as §1
# [3] = target: T3, GABPA (Homo sapiens, UniProt Q06546 1-454); details: protein: recombinant; tags: N-terminal GST; dsDNA, one strand shown
# T3 sequence: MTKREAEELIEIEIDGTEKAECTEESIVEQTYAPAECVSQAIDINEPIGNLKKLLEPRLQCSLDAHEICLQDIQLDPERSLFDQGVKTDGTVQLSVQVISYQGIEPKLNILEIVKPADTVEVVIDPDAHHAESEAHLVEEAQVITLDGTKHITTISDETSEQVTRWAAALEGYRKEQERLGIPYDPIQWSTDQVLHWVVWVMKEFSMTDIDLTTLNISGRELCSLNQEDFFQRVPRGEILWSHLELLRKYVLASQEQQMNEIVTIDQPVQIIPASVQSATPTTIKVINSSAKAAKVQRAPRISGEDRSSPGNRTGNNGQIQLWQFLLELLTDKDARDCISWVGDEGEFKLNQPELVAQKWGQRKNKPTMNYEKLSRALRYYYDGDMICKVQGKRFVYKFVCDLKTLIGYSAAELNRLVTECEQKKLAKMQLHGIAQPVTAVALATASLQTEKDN
# Summary of the method: as §1
# [4] = target: T4, ERG (Homo sapiens, UniProt P11308 1-479); details: protein: recombinant; tags: N-terminal GST; dsDNA, one strand shown
# T4 sequence: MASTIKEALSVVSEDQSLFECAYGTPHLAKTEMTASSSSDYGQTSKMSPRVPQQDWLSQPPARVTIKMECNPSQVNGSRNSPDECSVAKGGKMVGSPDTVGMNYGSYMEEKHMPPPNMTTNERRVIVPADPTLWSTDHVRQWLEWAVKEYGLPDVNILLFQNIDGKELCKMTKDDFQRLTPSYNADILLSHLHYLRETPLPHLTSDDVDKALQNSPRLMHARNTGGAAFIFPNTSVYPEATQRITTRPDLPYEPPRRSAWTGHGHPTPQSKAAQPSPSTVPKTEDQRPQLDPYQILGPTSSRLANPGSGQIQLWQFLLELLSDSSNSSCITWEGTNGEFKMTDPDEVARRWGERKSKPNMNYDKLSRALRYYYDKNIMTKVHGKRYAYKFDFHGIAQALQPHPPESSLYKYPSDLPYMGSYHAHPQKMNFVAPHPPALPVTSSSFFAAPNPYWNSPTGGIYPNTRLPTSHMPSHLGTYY
# Summary of the method: as §1
# [5] = target: ELF1 (Homo sapiens, UniProt P32519 1-619); details: protein: recombinant; tags: N-terminal GST; dsDNA, one strand shown
# Summary of the method: as §1
# [6] = target: T5, EHF (Homo sapiens, UniProt Q9NZC4 1-300); details: protein: recombinant; tags: N-terminal GST; dsDNA, one strand shown
# T5 sequence: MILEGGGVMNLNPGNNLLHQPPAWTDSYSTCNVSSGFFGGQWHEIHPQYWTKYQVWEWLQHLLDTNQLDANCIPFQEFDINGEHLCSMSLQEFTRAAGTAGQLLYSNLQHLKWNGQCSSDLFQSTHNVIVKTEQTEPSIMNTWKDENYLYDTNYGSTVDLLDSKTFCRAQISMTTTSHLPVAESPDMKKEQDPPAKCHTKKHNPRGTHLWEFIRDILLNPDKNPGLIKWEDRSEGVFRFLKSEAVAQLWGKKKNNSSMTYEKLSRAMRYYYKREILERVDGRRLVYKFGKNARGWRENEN
# Summary of the method: as §1
# [7] = target: SPI1 (Homo sapiens, UniProt P17947 1-270); details: protein: recombinant; tags: N-terminal GST; dsDNA, one strand shown
# Summary of the method: as §1
# [8] = target: SPIB (Homo sapiens, UniProt Q01892 1-262); details: protein: recombinant; tags: N-terminal GST; dsDNA, one strand shown
# Summary of the method: as §1
# [9] = target: T6, ELK3 (Homo sapiens, UniProt P41970 1-407); details: protein: recombinant; tags: N-terminal GST; dsDNA, one strand shown
# T6 sequence: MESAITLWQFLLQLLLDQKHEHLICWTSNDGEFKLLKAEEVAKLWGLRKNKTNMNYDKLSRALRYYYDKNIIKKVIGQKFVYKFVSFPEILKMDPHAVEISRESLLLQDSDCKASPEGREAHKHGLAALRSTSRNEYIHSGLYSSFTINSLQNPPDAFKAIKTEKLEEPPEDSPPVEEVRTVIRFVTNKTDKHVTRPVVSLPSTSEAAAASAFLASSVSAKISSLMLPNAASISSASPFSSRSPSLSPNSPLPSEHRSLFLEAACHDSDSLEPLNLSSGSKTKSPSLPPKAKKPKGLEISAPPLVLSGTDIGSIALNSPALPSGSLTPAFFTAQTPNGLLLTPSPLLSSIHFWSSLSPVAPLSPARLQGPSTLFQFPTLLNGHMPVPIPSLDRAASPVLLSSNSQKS
# Summary of the method: as §1
# [10] = target: T7, FEV (Homo sapiens, UniProt Q99581 1-238); details: protein: recombinant; tags: N-terminal GST; dsDNA, one strand shown
# T7 sequence: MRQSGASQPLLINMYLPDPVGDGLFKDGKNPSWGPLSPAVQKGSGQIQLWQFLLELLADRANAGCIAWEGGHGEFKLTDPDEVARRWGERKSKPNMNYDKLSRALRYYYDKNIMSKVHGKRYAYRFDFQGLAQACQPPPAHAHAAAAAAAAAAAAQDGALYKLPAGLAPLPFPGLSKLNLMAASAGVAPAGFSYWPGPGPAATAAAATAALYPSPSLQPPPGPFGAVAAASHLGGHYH
# Summary of the method: as §1
# [11] = target: ETV5 (Homo sapiens, UniProt P41161 1-510); details: protein: recombinant; tags: N-terminal GST; dsDNA, one strand shown
# Summary of the method: as §1
# [12] = target: HSF1 (Homo sapiens, UniProt Q00613 1-529); details: protein: recombinant; tags: N-terminal GST; chain copies: 3; dsDNA, one strand shown
# Summary of the method: as §1
# [13] = target: T8, SPIC (Homo sapiens, UniProt Q8N5J4 1-248); details: protein: recombinant; tags: N-terminal GST; dsDNA, one strand shown
# T8 sequence: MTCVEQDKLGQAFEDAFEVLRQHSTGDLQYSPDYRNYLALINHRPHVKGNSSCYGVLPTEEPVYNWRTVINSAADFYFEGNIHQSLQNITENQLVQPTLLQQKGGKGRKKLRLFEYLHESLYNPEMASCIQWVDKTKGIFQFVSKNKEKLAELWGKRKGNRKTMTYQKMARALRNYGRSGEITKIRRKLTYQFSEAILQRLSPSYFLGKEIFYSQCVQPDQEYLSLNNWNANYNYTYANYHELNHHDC
# Summary of the method: as §1
# [14] = target: ELF4 (Homo sapiens, UniProt Q99607 1-663); details: protein: recombinant; tags: N-terminal GST; dsDNA, one strand shown
# Summary of the method: as §1
# [15] = target: T9, ELK4 (Homo sapiens, UniProt P28324-2 1-405); details: protein: recombinant; tags: N-terminal GST; dsDNA, one strand shown
# T9 sequence: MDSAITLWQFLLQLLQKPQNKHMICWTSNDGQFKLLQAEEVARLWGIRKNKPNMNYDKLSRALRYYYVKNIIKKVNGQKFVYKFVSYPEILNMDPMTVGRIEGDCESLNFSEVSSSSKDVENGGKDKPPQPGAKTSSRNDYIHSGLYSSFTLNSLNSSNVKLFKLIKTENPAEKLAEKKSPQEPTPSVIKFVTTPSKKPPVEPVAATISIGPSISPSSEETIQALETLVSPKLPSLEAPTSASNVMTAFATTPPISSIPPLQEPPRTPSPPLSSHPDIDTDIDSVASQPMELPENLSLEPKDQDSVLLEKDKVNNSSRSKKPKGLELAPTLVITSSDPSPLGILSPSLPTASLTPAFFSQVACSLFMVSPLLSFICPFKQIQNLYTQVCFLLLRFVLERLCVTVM
# Summary of the method: as §1
# [16] = target: T10, ETV2 (Homo sapiens, UniProt O00321 1-342); details: protein: recombinant; tags: N-terminal GST; dsDNA, one strand shown
# T10 sequence: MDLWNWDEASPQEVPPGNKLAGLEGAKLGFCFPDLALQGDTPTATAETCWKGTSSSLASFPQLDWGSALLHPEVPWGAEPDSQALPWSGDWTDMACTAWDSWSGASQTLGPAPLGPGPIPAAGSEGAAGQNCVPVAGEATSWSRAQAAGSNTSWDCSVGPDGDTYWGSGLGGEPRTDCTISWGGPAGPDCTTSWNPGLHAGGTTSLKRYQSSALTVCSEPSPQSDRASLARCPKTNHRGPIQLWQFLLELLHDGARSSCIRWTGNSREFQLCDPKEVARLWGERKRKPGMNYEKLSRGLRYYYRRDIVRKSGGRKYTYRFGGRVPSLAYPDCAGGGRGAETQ
# Summary of the method: as §1
# [17] = target: T11, ELF3 (Homo sapiens, UniProt P78545 1-371); details: protein: recombinant; tags: N-terminal GST; dsDNA, one strand shown
# T11 sequence: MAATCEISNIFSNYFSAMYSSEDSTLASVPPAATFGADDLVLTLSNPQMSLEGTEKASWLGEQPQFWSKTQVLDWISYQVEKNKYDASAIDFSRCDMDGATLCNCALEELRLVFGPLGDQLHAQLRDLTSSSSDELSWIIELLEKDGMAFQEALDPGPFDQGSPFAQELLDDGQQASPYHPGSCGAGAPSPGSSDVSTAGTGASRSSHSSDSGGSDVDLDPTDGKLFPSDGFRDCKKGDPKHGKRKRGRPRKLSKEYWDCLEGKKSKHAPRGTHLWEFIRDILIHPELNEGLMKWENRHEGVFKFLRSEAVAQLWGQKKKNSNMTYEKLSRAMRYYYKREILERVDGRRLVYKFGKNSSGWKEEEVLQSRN
# Summary of the method: as §1
# [18] = target: CRX (Homo sapiens, UniProt O43186 1-299); details: protein: recombinant; tags: N-terminal GST; dsDNA, one strand shown
# Summary of the method: as §1
# [19] = target: ETV1 (Homo sapiens, UniProt P50549 1-477); details: protein: recombinant; tags: N-terminal GST; dsDNA, one strand shown
# Summary of the method: as §1
# Sequence of ELF4 (Q99607 whole entry): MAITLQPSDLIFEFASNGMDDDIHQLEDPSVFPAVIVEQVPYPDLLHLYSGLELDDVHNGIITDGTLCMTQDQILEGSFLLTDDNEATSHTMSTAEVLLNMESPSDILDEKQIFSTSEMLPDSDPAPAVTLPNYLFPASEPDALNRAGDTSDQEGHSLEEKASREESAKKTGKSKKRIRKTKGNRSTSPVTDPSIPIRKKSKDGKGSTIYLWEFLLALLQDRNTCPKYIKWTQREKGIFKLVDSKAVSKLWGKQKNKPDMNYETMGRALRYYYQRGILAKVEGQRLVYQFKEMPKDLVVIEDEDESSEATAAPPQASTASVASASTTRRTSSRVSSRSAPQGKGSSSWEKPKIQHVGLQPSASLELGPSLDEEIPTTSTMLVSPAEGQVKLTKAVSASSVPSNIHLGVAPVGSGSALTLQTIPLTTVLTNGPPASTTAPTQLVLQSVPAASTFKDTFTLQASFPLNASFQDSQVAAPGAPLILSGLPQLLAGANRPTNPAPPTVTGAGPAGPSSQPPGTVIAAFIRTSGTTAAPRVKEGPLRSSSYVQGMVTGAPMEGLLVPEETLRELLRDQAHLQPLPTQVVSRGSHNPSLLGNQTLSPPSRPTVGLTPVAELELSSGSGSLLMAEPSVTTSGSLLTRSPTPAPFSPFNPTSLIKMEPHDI
# Sequence of ELF1 (P32519 whole entry): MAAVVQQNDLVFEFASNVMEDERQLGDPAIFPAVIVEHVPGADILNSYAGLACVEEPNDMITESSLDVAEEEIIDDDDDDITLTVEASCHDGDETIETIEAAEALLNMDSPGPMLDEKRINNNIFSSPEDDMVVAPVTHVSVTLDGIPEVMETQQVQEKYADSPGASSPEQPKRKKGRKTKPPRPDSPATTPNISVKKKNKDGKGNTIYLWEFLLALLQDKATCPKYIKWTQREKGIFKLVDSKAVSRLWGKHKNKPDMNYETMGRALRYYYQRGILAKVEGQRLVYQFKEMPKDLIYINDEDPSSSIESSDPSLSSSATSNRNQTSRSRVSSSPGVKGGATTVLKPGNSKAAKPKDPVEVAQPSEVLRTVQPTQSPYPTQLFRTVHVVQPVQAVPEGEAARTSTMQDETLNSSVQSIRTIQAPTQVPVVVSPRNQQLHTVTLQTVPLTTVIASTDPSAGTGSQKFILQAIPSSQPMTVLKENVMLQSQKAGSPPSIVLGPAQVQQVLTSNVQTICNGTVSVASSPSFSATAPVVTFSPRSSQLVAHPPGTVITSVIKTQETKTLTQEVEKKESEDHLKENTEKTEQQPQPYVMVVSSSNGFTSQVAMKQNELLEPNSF
# Sequence of HSF1 (Q00613 whole entry): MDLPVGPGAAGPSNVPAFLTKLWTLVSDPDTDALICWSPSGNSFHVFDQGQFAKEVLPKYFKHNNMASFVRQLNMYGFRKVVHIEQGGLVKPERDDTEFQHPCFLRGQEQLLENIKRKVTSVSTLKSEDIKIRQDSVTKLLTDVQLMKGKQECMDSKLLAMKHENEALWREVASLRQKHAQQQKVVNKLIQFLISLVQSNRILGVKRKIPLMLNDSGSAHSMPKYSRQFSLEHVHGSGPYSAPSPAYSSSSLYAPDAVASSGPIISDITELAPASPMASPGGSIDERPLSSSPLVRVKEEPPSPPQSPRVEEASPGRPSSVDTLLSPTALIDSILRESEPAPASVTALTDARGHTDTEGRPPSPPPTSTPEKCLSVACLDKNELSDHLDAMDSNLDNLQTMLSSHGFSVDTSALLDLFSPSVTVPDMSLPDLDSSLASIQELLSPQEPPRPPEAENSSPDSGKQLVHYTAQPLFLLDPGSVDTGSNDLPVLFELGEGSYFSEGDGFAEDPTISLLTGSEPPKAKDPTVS
# Sequence of ETV5 (P41161 whole entry): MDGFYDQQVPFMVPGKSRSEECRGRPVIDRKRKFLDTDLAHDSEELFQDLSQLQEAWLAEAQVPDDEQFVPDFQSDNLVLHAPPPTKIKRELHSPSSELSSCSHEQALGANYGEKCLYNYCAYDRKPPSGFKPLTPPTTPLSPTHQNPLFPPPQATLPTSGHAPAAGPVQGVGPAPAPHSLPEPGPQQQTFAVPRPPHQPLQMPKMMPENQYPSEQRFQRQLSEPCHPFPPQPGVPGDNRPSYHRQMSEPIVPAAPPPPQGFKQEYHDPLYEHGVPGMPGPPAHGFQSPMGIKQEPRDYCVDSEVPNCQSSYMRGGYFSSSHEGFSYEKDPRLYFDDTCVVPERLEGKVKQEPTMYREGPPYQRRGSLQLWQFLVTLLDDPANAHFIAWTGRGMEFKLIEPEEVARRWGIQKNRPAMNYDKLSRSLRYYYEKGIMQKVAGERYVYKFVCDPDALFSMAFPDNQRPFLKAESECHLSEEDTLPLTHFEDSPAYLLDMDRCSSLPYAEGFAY
# Sequence of CRX (O43186 whole entry): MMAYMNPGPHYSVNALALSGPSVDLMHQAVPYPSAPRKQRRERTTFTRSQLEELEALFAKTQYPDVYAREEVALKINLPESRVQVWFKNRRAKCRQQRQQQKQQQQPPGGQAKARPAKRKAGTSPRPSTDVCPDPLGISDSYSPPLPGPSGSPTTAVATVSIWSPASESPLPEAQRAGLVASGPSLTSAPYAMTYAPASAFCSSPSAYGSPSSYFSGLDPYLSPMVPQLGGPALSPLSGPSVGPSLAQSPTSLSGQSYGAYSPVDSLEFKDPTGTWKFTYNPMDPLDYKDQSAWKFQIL
# Sequence of SPIB (Q01892 whole entry): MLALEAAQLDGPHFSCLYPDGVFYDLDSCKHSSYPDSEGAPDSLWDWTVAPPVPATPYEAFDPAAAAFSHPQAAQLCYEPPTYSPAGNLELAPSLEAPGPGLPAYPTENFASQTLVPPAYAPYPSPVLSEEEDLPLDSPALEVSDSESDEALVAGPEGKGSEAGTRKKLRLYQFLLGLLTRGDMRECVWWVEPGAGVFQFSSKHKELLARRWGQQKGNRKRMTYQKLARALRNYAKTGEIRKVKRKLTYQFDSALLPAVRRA
# Sequence of ETV1 (P50549 whole entry): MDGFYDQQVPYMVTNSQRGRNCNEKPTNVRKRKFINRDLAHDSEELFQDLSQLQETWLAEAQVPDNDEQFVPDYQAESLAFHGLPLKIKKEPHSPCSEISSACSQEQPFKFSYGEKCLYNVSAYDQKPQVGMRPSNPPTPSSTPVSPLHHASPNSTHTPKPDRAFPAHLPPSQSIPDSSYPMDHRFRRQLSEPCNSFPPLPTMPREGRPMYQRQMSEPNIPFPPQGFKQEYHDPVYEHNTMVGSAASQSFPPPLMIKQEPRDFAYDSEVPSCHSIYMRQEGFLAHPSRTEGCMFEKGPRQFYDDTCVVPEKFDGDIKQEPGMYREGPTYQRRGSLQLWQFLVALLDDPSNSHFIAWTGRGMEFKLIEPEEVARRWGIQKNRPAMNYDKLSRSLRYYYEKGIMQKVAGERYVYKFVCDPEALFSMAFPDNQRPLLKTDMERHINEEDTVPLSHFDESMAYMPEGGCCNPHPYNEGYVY
sequence,measurement,setting,value
GACCTA,binding signal,[1],"1.18 fold enrichment (6-mer frequency, TF over GST control)"
same,binding signal,[2],"1.07 fold enrichment (6-mer frequency, TF over GST control)"
same,binding signal,[3],"1.17 fold enrichment (6-mer frequency, TF over GST control)"
same,binding signal,[4],"1.11 fold enrichment (6-mer frequency, TF over GST control)"
same,binding signal,[5],"1.21 fold enrichment (6-mer frequency, TF over GST control)"
same,binding signal,[6],"1.15 fold enrichment (6-mer frequency, TF over GST control)"
same,binding signal,[7],"1.02 fold enrichment (6-mer frequency, TF over GST control)"
same,binding signal,[8],"1.08 fold enrichment (6-mer frequency, TF over GST control)"
same,binding signal,[9],"1.21 fold enrichment (6-mer frequency, TF over GST control)"
same,binding signal,[10],"1.17 fold enrichment (6-mer frequency, TF over GST control)"
same,binding signal,[11],"1.2 fold enrichment (6-mer frequency, TF over GST control)"
same,binding signal,[12],"1.06 fold enrichment (6-mer frequency, TF over GST control)"
same,binding signal,[13],"1.18 fold enrichment (6-mer frequency, TF over GST control)"
same,binding signal,[14],"1.24 fold enrichment (6-mer frequency, TF over GST control)"
same,binding signal,[15],"1.14 fold enrichment (6-mer frequency, TF over GST control)"
same,binding signal,[16],"1.26 fold enrichment (6-mer frequency, TF over GST control)"
same,binding signal,[17],"1.06 fold enrichment (6-mer frequency, TF over GST control)"
same,binding signal,[18],"1.07 fold enrichment (6-mer frequency, TF over GST control)"
same,binding signal,[19],"1.16 fold enrichment (6-mer frequency, TF over GST control)"
